TDP1 cell CPT = qHTS for Inhibitors of human tyrosyl-DNA phosphodiesterase 1 (TDP1): qHTS in cells in presence of CPT. chicken DT40 Tdp1-/-;hTDP1 cells + 20 nM CPT, ATP luminescence, 48 h. Potency, µM (titrated, usually from 46.2 µM), inactives show top-dose activity change, negative = growth inhibition, usual class: inhibitors. 420,000 tested, 12% active. AID 686979, 2013; also: potency is read from the fitted curve at half-maximal effect; nearly all actives have a fitted effect of over 55% in size
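Cell growth measured by CellTiter-Glo luminescence after a minimum 48 h, 37 C compound exposure with 20 nM CPT in Tdp1-knockout DT40 cells stably expressing hTDP1, seeded 400/well; qHTS titration format.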
IL-1B inflam inh = qHTS for Inhibitors of Inflammasome Signaling: IL-1-beta AlphaLISA Primary Screen. THP-1 LPS/ATP IL-1B secretion, AlphaLISA, 16 h; hits give low values. activity change, % at 57.5 µM. AID 743279, 2014. 360,000 tested, 4.7% active; in the data active = activity change below about -50%; inconclusive = mostly about -30% to -49%
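Secreted IL-1B measured by AlphaLISA bead assay after 16 h compound exposure of THP-1 cells; compounds (final up to 57.5 uM) added 1 h before LPS (250 ng/mL) and ATP (1.25 mM) stimulation; lower signal means less secretion.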
DT40 TDP1 no CPT = qHTS for Inhibitors of human tyrosyl-DNA phosphodiesterase 1 (TDP1): qHTS in cells in absence of CPT; AID 686978, 2013; DT40 Tdp1-/- hTDP1 cells, no CPT, ATP luminescence, 48 h; 420,000 tested, 15% active; Potency, µM (series often up to 46.2 µM), without a hit: top-dose activity change, negative = growth inhibition, hits mostly inhibitors; also: potency is read from the fitted curve at half-maximal effect; nearly all actives have a fitted effect of over 55% in size
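A cellular qHTS used chicken DT40 cells lacking endogenous Tdp1 but carrying stably transfected human TDP1. Compounds were applied without camptothecin, and cell growth kinetics were judged by ATP-dependent luminescence after ≥48 hr.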
HT1080-NT tox = qHTS for induction of synthetic lethality in tumor cells producing 2HG: qHTS for the HT-1080-NT fibrosarcoma cell line. HT-1080-NT fibrosarcoma viability, CellTiter-Glo ATP luminescence, 48 h. Potency, µM (highest dose often 46.1 µM), for the others: at the highest dose activity, negative = less viability, hits mostly cytotoxic. 360,000 tested, 1.6% active. AID 686970, 2013;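 also: NT is the 2HG producing partner of a matched IDH1 knockdown line; potency is read from the fitted curve at half-maximal effect; 0% = DMSO-treated cells and -100% = media-only wells without cells; nearly all actives have a fitted effect of over 55% in size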
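HT-1080-NT fibrosarcoma cells (2HG-overproducing), 750 cells/well in RPMI with 5% FBS, dosed after 2 h and incubated 48 h at 37C. CellTiter-Glo luminescence normalized to DMSO and no-cell wells; concentration-response curves fitted and classed.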
HT1080 IDH1KD tx = qHTS for induction of synthetic lethality in tumor cells producing 2HG: qHTS for the HT-1080-IDH1KD cell line. HT-1080 IDH1 knockdown viability, ATP luminescence, 48 h. Potency, µM (top dose mostly 46.1 µM), inactives show at the top dose activity, negative = toxicity, most hits filed as cytotoxic. 360,000 tested, 2% active;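 also: potency is read from the fitted curve at half-maximal effect; 0% = DMSO wells and -100% = cell-free medium wells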
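Knockdown cells (IDH1KD HT-1080) received compounds 2 h after plating at 750 cells/well and were kept 48 h at 37 °C in 5% FBS RPMI. A CellTiter-Glo luminescence read gave % activity for curve fitting.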
Starred values were filed as active, the others as inactive; i = inactive; ? = inconclusive; . = not tested or not shown; [ ] = remark or other dose. Rows were chosen to be rich in hits. Some 19% of all compounds tested hit in one or more screens of this group. Unless noted, calls follow the shape of the dose curve; as a rule, active = well fitted curve in the direction sought with a large enough effect; inconclusive = small, poorly fitted or top-dose-only effect, or another doubt; inactive = no such curve, though single readings can be large; an effect the other way counts as inactive or inconclusive. Unless noted, % is scaled to controls: 0 for no effect and ±100 for the full control effect.

SMILES	TDP1 cell CPT	IL-1B inflam inh	DT40 TDP1 no CPT	HT1080-NT tox	HT1080 IDH1KD tx
O=C(NCc1ccccn1)c1ccc2c(=O)n3nc(Nc4ccccc4)sc3nc2c1	?	-15.1	0.4%	?	?
COc1cc(C(=O)NC2CCN(Cc3ccccc3)CC2)cc(Cl)c1OC	?	-13.6	?	-16.3%	-12.3%
O=C(O)c1ccc2c(c1)S(=O)(=O)c1ccccc1C2=O	4.4%	8.5	-3.7%	1.0%	-0.9%
Cc1c(Cl)c([N+](=O)[O-])nn1CCCC(=O)Nc1sc2c(c1C#N)CCC2	-21.6%	28.5	-23.3%	14.0%	-0.5%
O=C(CC1C(=O)NCCN1Cc1ccc(-c2ccccc2)cc1)NCCOc1cccnc1 (stereo unspecified)	?	-2.9	16.4µM*	-10.3%	-10.9%
O=c1[nH]c2ccccc2n2c(C(F)(F)F)nnc12	-3.6%	20.2	-3.1%	5.2%	5.7%
CCOc1ccc2ccccc2c1/C=N/NC(=O)CNC(=O)c1ccccc1O	5.9%	-7.8	?	-6.9%	-15.5%
CCN1C(=O)C(CC(=O)Nc2ccc(OC)cc2)N(Cc2ccco2)C1=S (stereo unspecified)	-5.8%	-2.2	?	-1.3%	3.3%
c1ccc(Cn2nnc3c(N4CCCCCC4)ncnc32)cc1	?	-12.0	16.4µM*	-22.1%	-25.3%
Cc1ccc(C[n+]2cccc(-c3ccccc3)c2)c(C)c1	1.16µM*	-58.1*	0.731µM*	-25.8%	?
Cc1cc(C)c(NC(=O)Cn2c(=O)n(CCC(=O)NCc3ccc4c(c3)OCO4)c(=O)c3ccccc32)c(C)c1	-12.1%	.	-19.7%	.	.
Cc1[nH]n(-c2ccccc2)c(=O)c1/C=N\NC(=O)C1COc2ccccc2O1 (stereo unspecified)	3.26µM*	19.4	5.17µM*	?	?
CCc1ccc(-n2nc(C)c3c(C)cc(=O)n(Cc4nc(-c5ccccc5)oc4C)c32)cc1	?	.	19.5%	.	.
O=C(COC(=O)CNC(=O)c1ccco1)Nc1ncc(Cl)cc1Cl	-5.3%	-6.3	4.4%	2.5%[9.24 µM]	11.1%
O=C(Nc1cc(C(F)(F)F)ccc1Cl)C(Sc1cccc[n+]1[O-])c1ccccc1 (stereo unspecified)	4.61µM*	-95.6*	4.61µM*	-2.7%	-7.4%
Cc1ccc(CNC(=O)c2nn(-c3ccc(Cl)cc3)nc2CO)cc1	4.0%	.	-27.1%	.	.
Cc1c(C(=O)OC2CCCCC2)[nH]c2c1C(=O)CC(c1ccc(C(C)(C)C)cc1)C2 (stereo unspecified)	20.6µM*	.	18.4µM*	.	.
COc1c(C2=CC(=O)N(C)C2=O)c2c(n1C)C(=O)c1ccccc1C2=O	0.517µM*	.	0.581µM*	.	.
C(=C\c1ccccc1)/C=N/Nc1nc2ccccc2[nH]1	7.31µM*	54.2	7.31µM*	?	?
Fc1ccc(C(c2ccc(F)cc2)N2CCN(C/C=C\c3ccccc3)CC2)cc1	23.7µM*	.	21.1µM*	.	.
COc1ccc(OCCn2c(N)nc3ccccc32)cc1	?	-21.0	23.1µM*	-20.7%	-20.0%
C=CCc1c(C)nc(C)nc1N/N=C/c1ccccc1O	25.9µM*	11.8	23.1µM*	6.3%	-23.4%
COc1ccc(CCNC(=O)C2CC3Cn4c(nc5cc6ccccc6cc54)C3N2C)cc1 (stereo unspecified)	14.6µM*	-12.0	20.6µM*	3.1%	6.3%
CCCN1CCC(NCc2cn(C)nc2-c2ccc(Oc3ccccc3)cc2)CC1	5.17µM*	0.0	4.61µM*	?	?
CCN(Cc1ccncc1)S(=O)(=O)c1ccc(C(C)=O)cc1	16.4µM*	-0.1	11.6µM*	0.2%	-11.0%
SMILES	TDP1 cell CPT	IL-1B inflam inh	DT40 TDP1 no CPT	HT1080-NT tox	HT1080 IDH1KD tx
COc1cc(C2Oc3nc(SC)nnc3-c3ccccc3N2C(C)=O)cc(Cl)c1OC (stereo unspecified)	7.8%	.	6.9%	.	.
CCCN1CCN(CCCNC(=O)CCCn2nc(C)c3sc4ccccc4c3c2=O)CC1	4.8%	-13.8	-8.8%	-5.8%	0.0%
O=C(N/N=C/c1cc(Cl)cc([N+](=O)[O-])c1O)NC12CC3CC(CC(C3)C1)C2	?	14.1	?	-20.2%	-13.5%
CCOC(=O)C1CCN(C(=O)CNC(=O)c2nn(-c3ccc(OC)cc3)c(=O)c3ccccc23)CC1	?	-0.1	?	-0.7%	-2.1%
O=C(Cn1cc2c(n1)CCCC2)Nc1cc(C(F)(F)F)ccc1Cl	-16.8%	.	-14.8%	.	.
C/C(=N\N=C(N)N)c1ccc(C)c(C)c1	18.4µM*	?	?	-23.3%	-27.9%
Cc1cc(C)n(-c2cccc(C(=O)NCC3Cc4cc(Cl)cc(-c5cnccn5)c4O3)c2)n1 (stereo unspecified)	-3.6%[9.04 µM]	.	?	.	.
Cc1nn(Cc2ccc(Cl)cc2)c(C)c1NC(=O)C1CC=CCC1C(=O)O (stereo unspecified)	?	9.3	16.4µM*	7.7%	6.3%
Clc1ccc(C(c2nnnn2CCc2ccccc2)N2CCSCC2)cc1 (stereo unspecified)	?	?	?	-1.1%	-11.0%
COCCCn1c(C(=O)Nc2ccc3c(c2)OCO3)cc2c(=O)n3cccc(C)c3nc21	?	-3.3	11.6µM*	7.9%	14.1%
CC(=O)c1ccc(N2CCN(C(=O)/C=C/c3ccc(S(=O)(=O)NCc4ccco4)cc3)CC2)cc1	20.6µM*	1.3	20.6µM*	1.2%	-23.6%
Cn1cccc1/C=N/N1CCN(Cc2ccccc2Cl)CC1	-13.3%	-19.3	2.59µM*	-4.0%	-5.0%
COc1ccc(-c2ccc3oc(-c4ccc(OC)cc4)c(C#CCO)c3c2)cc1	23.1µM*	?	?	20.6µM*	16.4µM*
C=CC[N@@+]12CC[C@@]34c5ccccc5N5/C=C6/[C@H]7C[C@H]8[C@@]9(CC[N@@+]8(CC=C)C/C7=C/CO)c7ccccc7N(/C=C(/[C@@H](C[C@@H]31)/C(=C\CO)C2)[C@H]54)[C@@H]69	1.3%[21.1 µM]	.	-1.5%[21.1 µM]	.	.
Cc1ccccc1NC(=O)C1CCCN(S(=O)(=O)c2ccc3c(c2)C(C)(C)C(=O)N3C)C1 (stereo unspecified)	7.9%	-0.8	?	-1.6%	1.4%
C=C1C(=O)O[C@@H]2C3OC3(C)CC/C=C(\C)CC[C@@H]12 (stereo partly specified)	10.6µM*	.	10.6µM*	.	.

Bioassay records (PubChem BioAssay)
